Test results from PubChem BioAssay (Tox21).
Where “and” joins values, the source holds several entries; their conditions need not be identical. Equal entries are not always repeated. Records with an inconclusive call do not appear. Where a call stands in place of a potency, no number is given. Some structures have more than one record in an assay (separate samples or runs), and their calls can disagree. Calls of active or inactive are those of the source. Calls come from the whole dose curve; as a rule, active = well fitted cell-killing curve with a large enough effect in the repeat runs; inconclusive = weak or mixed curves; inactive = flat fitted curve, though single readings scatter.

Experiment: qHTS assay to identify small molecule antagonists of the estrogen receptor beta (ER-beta) signaling pathway - cell viability counter screen (AID 1259382); note: nearly all actives have a fitted effect of over 55% in size
Settings: ER-beta-UAS-bla HEK293T viability, CellTiter-Glo luminescence, 16 h; series mostly up to 92.4 µM
From the text: U.S. Tox21 Program National Center for Advancing Translational Sciences [NCATS] NIH Chemical Genomics Center [NCGC] U.S. Environmental Protection Agency [EPA] National Institutes of Environmental Health Sciences [NIEHS] National Toxicology Program [NTP] U.S. Food and Drug Administration [FDA] Tox21 Assay Overview: Estrogen receptor (ER), a nuclear hormone receptor, plays an important role in development, metabolic homeostasis and reproduction. Two subtypes of ER, ER-alpha and ER-beta, have similar expression patterns with some uniqueness in both types. Endocrine disrupting chemicals (EDCs) and their interactions with steroid hormone receptors like ER causes disruption of normal endocrine function. To identify the compounds that inhibit ER signaling, an ER-beta-UAS-bla GripTite cell line (Life Technologies, Madison, WI, USA) containing a beta-lactamase reporter gene under the control of an UAS response element was used to screen Tox21 10K compound library. The cytotoxicity of the Tox21 compound library against the ER-beta-bla cell line was tested in parallel by measuring the cell viability using CellTiter-Glo assay in the same wells.
Tox21 Assay Protocol Summary: ER-beta-UAS-bla HEK293T cells were dispensed at 2,000 cells/4 uL of assay medium containing 2% charcoal stripped FBS per well into black wall/clear-bottom 1536-well plates using a Multidrop Combi (ThermoFisher Scientific, Waltham, MA) dispenser. After the assay plates were incubated at a 37C and 5% CO2 for 6 hr, 23 nL of compounds dissolved in DMSO, positive controls or DMSO only was transferred to the assay plate by a Pintool station (Kalypsys, San Diego, CA), followed by addition of 1 uL (1nM as final concentration) of 17-beta-estradiol (E2) in assay medium using a Flying Reagent Dispenser (FRD, Aurora Discovery, San Diego, CA). The plates were incubated at 37C and 5% CO2 for 16 hr. Then 1 uL of LiveBLAzer B/G FRET substrate was added using a Flying Reagent Dispenser, the plates were incubated at room temperature for 2 hours, and fluorescence intensity was measured by an Envision plate reader (PerkinElmer, Shelton, CT). For cell viability readout that measures cytotoxicity, 4 uL/well of CellTiter-Glo reagent was added into the assay plates using a FRD. After 30 min incubation at room temperature, the luminescence intensity in the plates was measured using a ViewLux (PerkinElmer) plate reader.
Potency is the fitted concentration of half-maximal effect.

| SMILES | Potency |
| --- | --- |
| CCC(CO)(CO)COCC(CC)(CO)CO | inactive |
| CCCOC(=O)c1cc(O)c(O)c(O)c1 | inactive |
| C=C(C)C1CC=C(C)C(OC(C)=O)C1 (stereo not given) | inactive |
| O=C(O)c1cn(-c2ccc(F)cc2)c2cc(N3CCNCC3)c(F)cc2c1=O | inactive |
| O=C1Nc2ccccc2C1(c1ccc(O)cc1)c1ccc(O)cc1 | inactive |
| c1ccc2c(c1)-c1cccc3c1c-2cc1ccccc13 | inactive |
| CC(=O)CC(C)=O | inactive |
| CCN(CC)C(=O)Nc1ccc(OCC(O)CNC(C)(C)C)c(C(C)=O)c1 (stereo not given) | inactive |
| C#CC(C)(CC)OC(=O)c1ccccc1C(=O)O (stereo not given) | inactive |
| O=Nc1ccc(Nc2ccccc2)cc1 | 61.4 µM (active) |
| O=C(Oc1ccccc1)c1ccccc1O | inactive |
| CNC1(C)C2CCC(C2)C1(C)C (stereo not given) | inactive |
| O=C(Cl)c1cccc(C(=O)Cl)c1 | inactive |
| CC1=CC(=O)c2ccccc2C1=O | 24.3 µM (active) |
| O=C(Nc1ccccc1SSc1ccccc1NC(=O)c1ccccc1)c1ccccc1 | inactive |
| CO[Si](OC)(OC)c1ccccc1 | inactive |
| Cc1scc2c1N(C(=O)CN1CCN(C)CC1)c1ccccc1NC2=O | inactive |
| NC12CC3CC(CC(C3)C1)C2 | inactive |
| CC(C)C(=O)c1c(C(C)C)nn2ccccc12 | inactive |
| O | inactive |

| SMILES | Potency |
| --- | --- |
| Nc1cc(Cl)c(-c2cc(Cl)c(N)cc2Cl)cc1Cl | 17.2 µM (active) and 27.3 µM (active) |
| c1ccc2cc3c(ccc4ccccc43)cc2c1 | inactive |
| O=C1OC2(c3ccc(O)cc3Oc3cc(O)ccc32)c2ccccc21 | inactive |
| COC(c1ccccc1)(c1ccccc1)[C@H](Oc1nc(C)cc(C)n1)C(=O)O | inactive |
| O=C(OCc1ccccc1)c1ccc(O)cc1 | inactive |
| COc1ccc(Cc2cnc(N)nc2N)cc1OC | inactive |
| CC(=O)C1=C(C)[C@@H]2C[C@@]3(C1)[C@H](C)CC[C@H]3C2(C)C | inactive |
| COc1cc(C(=S)N2CCOCC2)ccc1O | inactive |
| NCCO | inactive |
| BrC1CCC(Br)C(Br)CCC(Br)C(Br)CCC1Br (stereo not given) | 54.3 µM (active) and 46.1 µM (active) |
| CCCCN(CCO)CCCC | inactive |
| CC1COC(=O)O1 (stereo not given) | inactive |
| CCCCCCC(O)CCCCCCCCCCC(=O)O (stereo not given) | inactive and 30.6 µM (active) |
| CCN(CC)c1ccc2c(C)cc(=O)oc2c1 | inactive |
| Cc1cc(Cc2cc(C)cc(C(C)(C)C)c2O)c(O)c(C(C)(C)C)c1 | 17.3 µM (active) and 21.7 µM (active) |
| O=S(=O)(O)c1ccc2nc(-c3ccccc3)[nH]c2c1 | 32.7 µM (active) |
| CC(C)CCOC(=O)c1ccc(N(C)C)cc1 | inactive |
| CC(COc1ccccc1)N(CCCl)Cc1ccccc1 (stereo not given) | inactive |
| CC[C@H]1CN2CCc3cc(OC)c(OC)cc3[C@@H]2C[C@@H]1C[C@H]1NCCc2cc(OC)c(OC)cc21 | inactive |
| OCC(CO)N[C@H]1C[C@](O)(CO)[C@@H](O)[C@H](O)[C@H]1O | inactive |
